# Data published in PubChem BioAssay AID540257 (Southern Research Specialized Biocontainment Screening …, 2011).
# Among all 1,800 compounds or so, about 15 (0.8%) were called active. How the calls were made is not given here. A selection follows. Entries that show only a call come without a potency. Potency and affinity values are given separately.
# Test: antiviral activity against H1N1 influenza, dose response, cell-based, strain KY136 (AID 540257)
# Conditions: H1N1 KY136 influenza antiviral cell assay, % inhibition; series mostly up to 40 µM
row,SMILES,outcome
1,CC(=O)NC(c1ccccc1)c1cc([N+](=O)[O-])c2cccnc2c1O (stereo not drawn),inactive
2,Nc1[nH]c(N=NC(=O)c2ccccc2O)c2ccccc12,inactive
3,COc1cc(-c2n[nH]c(=S)n2-c2cccc(C(F)(F)F)c2)cc(OC)c1OC,inactive
4,CN1CCN(NC(=O)CN2C(=O)/C(=C/c3ccccc3Cl)SC2=S)CC1,inactive
5,O=C(CCCN1C(=O)/C(=C/c2ccc3c(c2)OCO3)SC1=S)Nc1ccc(C(=O)O)cc1,inactive
6,CCOC(=O)c1ccc(Nc2c(CC)c(C)nc3ncnn23)cc1,inactive
7,COc1ccccc1N1CCN(C(=O)CCCn2c(=O)[nH]c3ccsc3c2=O)CC1,inactive
8,O=C1CCCC2=C1C1(CCCCC1)N=C(Nc1nc3ccccc3s1)N2,inactive
9,O=C(O)c1cccc2c1/C(=N/O)c1ccccc1-2,inactive
10,O=C(COC(=O)c1ccc([N+](=O)[O-])cc1)Nc1cccnc1Cl,inactive
11,C[n+]1c(/C=C/c2ccc(O)cc2)ccc2ccccc21,inactive
12,COc1cc(C=NO)nc(-c2ccccn2)c1,inactive
13,O=[N+]([O-])c1cccc(C=Nc2cc3c(cc2Br)OCCO3)c1,inactive
14,CCOc1ccccc1CNC(=O)c1ccc2c(c1)N(CC)CCS2,inactive
15,Clc1ccc(-c2nnc(N3CCCC3)nn2)cc1,inactive
16,CCCS(=O)(=O)n1nc(-c2ccccc2)cc1N,inactive
17,O=C(Nc1ccc(N2CCOCC2)cc1)Nc1ccc(Cl)c(Cl)c1,inactive
18,O=C1CC(c2ccccc2)Cc2nc(NCc3ccco3)ncc21 (stereo not drawn),inactive
19,Nc1nc(Nc2ccccc2)nc(NCc2ccco2)c1[N+](=O)[O-],inactive
20,C=CC[n+]1c(/C=C2\C=Cc3cc(C)ccc3N2CC)ccc2ccccc21,inactive
21,O=C1C(=C(c2ccccc2)c2ccccc2)Nc2ccccc21,inactive
22,O=C(CN1CCN(S(=O)(=O)c2ccccc2)CC1)Nc1ccc(N2CCOCC2)cc1,inactive
23,O=S(=O)(c1cccs1)N1CCN(CC(O)COc2cc(Cl)ccc2Cl)CC1 (stereo not drawn),inactive
24,O=C(CCc1ccccc1)Nc1cc2c(cc1Cl)OCCO2,inactive

row,SMILES,outcome
1,O=C(Nc1ccccc1C(=O)NCc1cccnc1)c1ccc(Cl)cc1Cl,inactive
2,O=C(COC(=O)[C@H](Cc1c[nH]c2ccccc12)NC(=O)c1cccs1)NCc1ccccc1,inactive
3,c1ccc(Cn2nnc3c(N4CCCCCC4)ncnc32)cc1,inactive
4,CCOC(=O)N1CCN(c2cc(=O)n(-c3ccc(C)cc3)c(=O)[nH]2)CC1,inactive
5,O=C1C(Nc2ccc(O)cc2)=C/C(=N/S(=O)(=O)c2cccs2)c2ccccc21,inactive
6,O=C(NC(=S)NNC(=O)c1cnccn1)c1ccc(Cl)cc1,inactive
7,O=C1CSC(=S)N1N=Cc1ccccc1O,inactive
8,O=C(Nc1cccc(Cl)c1)c1cc(N=Nc2ccc([N+](=O)[O-])cc2Cl)ccc1O,inactive
9,CC(=O)N1CCC(N(CCCOC(C)C)C(=O)Nc2ccc(Cl)cc2)CC1,inactive
10,CCOC(=O)c1c(C2CC2)csc1NC(=O)COC(=O)c1ccc[n+]([O-])c1,inactive
11,COCc1cc(=O)[nH]c(Nc2nc3ccccc3o2)n1,inactive
12,O=[N+]([O-])c1ccc(O)c(/C=N/Nc2nn[nH]n2)c1,inactive
13,Cc1ccc(C(=O)Nc2nc(-c3ccccn3)cs2)o1,inactive
14,COc1ccc(CC(=O)N2N=C(C)CC2(O)c2cccnc2)cc1OC (stereo not drawn),inactive
15,CCOc1ccc(OCCOCCn2ccnc2)cc1,inactive
16,Cc1ccc(S(=O)(=O)N2CCN(C(=O)c3ccc(N4CCCC4)c([N+](=O)[O-])c3)CC2)cc1,inactive
17,COc1ccc(CNC(=O)Cn2ccc([N+](=O)[O-])n2)cc1OC,inactive
18,CCN(C(C)=O)c1cnc(C=NNC(N)=S)c2ccccc12,inactive
19,Cc1cc2ncn(C(=O)c3c(-c4ccccc4Cl)noc3C)c2cc1C,inactive
20,Oc1c(C(Nc2ccccn2)c2ccccn2)ccc2cccnc12 (stereo not drawn),inactive
21,COc1ccc(N2CCN(CCNC(=O)Nc3ccc([N+](=O)[O-])cc3OC)CC2)cc1,inactive
22,CCOc1ccc(N=Cc2c(O)cc(C)oc2=O)cc1,inactive
23,CN(C)c1ccc(N=Nc2ccccc2C(=O)OCC(=O)N(C)c2ccccc2)cc1,inactive
24,NC(=O)NC(=O)CC1S/C(=N/N=C2\CSC(=O)N2)NC1=O (stereo not drawn),inactive

row,SMILES,outcome
1,CC(=O)Oc1ccc(NC(=O)Cc2ccccc2)cc1,inactive
2,COc1ccc2cc3c(N)nn(C(=O)Cc4ccccc4OC)c3nc2c1,inactive
3,CN(C)c1ccc(CN2CC=C(c3ccc(F)cc3)CC2)cc1,inactive
4,CC(NS(C)(=O)=O)C(c1cccs1)N1CCN(c2ccccc2)CC1 (stereo not drawn),inactive
5,Cc1ccccc1NC(=S)N/N=C/c1ccc(O)cc1O,inactive
6,O=C(N/N=C/c1ccco1)Nc1ccccc1,inactive
7,COc1ccc(C2C3=C(CC(C)(C)CC3=O)Oc3ncn(Cc4ccco4)c(=N)c32)cc1 (stereo not drawn),inactive
8,Cc1ccccc1CNC(=O)CCC(=O)N1CCOc2ccc(Cl)cc21,inactive
9,CCC(C)NC(=O)CN1C(=O)COc2ccc(S(=O)(=O)N3CCOCC3)cc21 (stereo not drawn),inactive
10,CS(=O)(=O)N1CCC(Oc2cccc(C(=O)NCCCC3CCCC3)c2)CC1,inactive
11,CC(/C=C/c1ccccc1)=N\NC(=O)Cn1nc(C)cc1C,inactive
12,O=C(Cn1c(=O)c(C(F)(F)F)nc2ccccc21)N1CCC2(CC1)OCCO2,inactive
13,Cc1cccn2c(=O)c(C=C(C#N)C#N)c(N3CCN(c4ccccc4)CC3)nc12,inactive
14,CCCCN1C(=O)NC2NC(=O)NC21 (stereo not drawn),inactive
15,CC(C)C(C(=O)Nc1ccccc1F)N1C(=O)c2ccccc2C1=O (stereo not drawn),inactive
16,O=C(Nc1ccccc1)c1ccc[n+](Cc2ccc([N+](=O)[O-])cc2)c1,inactive
17,O=C1C(NS(=O)(=O)c2cccs2)=C(N2CCN(c3ccccc3)CC2)C(=O)c2ccccc21,inactive
18,Fc1cccc(Nc2ncnc3c2cnn3-c2ccccc2)c1,inactive
19,O=C1c2ccccc2C(=O)c2c1cccc2N1CCOCC1,inactive
20,O=C(N/N=C/C1C(=O)NC(=S)N(c2ccccc2)C1=O)c1cc(Br)c(O)c(Br)c1 (stereo not drawn),inactive
21,CCOC(=O)c1sc(NC(=O)c2ccc3ncsc3c2)nc1C,inactive
22,O=[N+]([O-])c1cc(Br)c2nsnc2c1N1CCOCC1,inactive
23,CCOC(=O)CC(NS(=O)(=O)c1ccc(NC(C)=O)cc1)c1ccc(OCC)cc1 (stereo not drawn),inactive
24,CN(C)c1ccc(C=c2c3ccccc3n3c2c2c([n+]3C)CCCC2)cc1,inactive

row,SMILES,outcome
1,O=C(NC1CC1)C(=O)c1c(-c2ccccc2)[nH]c2ccccc12,inactive
2,Cc1nn(Cc2ccccc2)c(C)c1N,inactive
3,S=c1sscc1-c1ccccc1,inactive
4,COc1ccc(/C=C/C(=O)OCC(=O)NCCc2ccccc2)c(OC)c1,inactive
5,COc1ccc(S(=O)(=O)N2CCOCC2)cc1NC(=O)CN1CCN(C)CC1,inactive
6,COc1ccc(CSC2=NCCN2)cc1Cl,inactive
7,C=CCn1c(N)c(C(=O)NCCC2=CCCCC2)sc1=S,inactive
8,O=C(CN1C(=O)c2cccc3cccc(c23)C1=O)N1CCN(Cc2ccc3c(c2)OCO3)CC1,inactive
9,CCCn1nc([N+](=O)[O-])c(C(C#N)c2nc3ccccc3s2)c(Cl)c1=O (stereo not drawn),inactive
10,Cc1c(N2C(=O)/C(=C/c3ccccc3)SC2=S)c(=O)n(-c2ccccc2)n1C,inactive
11,O=C(NCCN1CCOCC1)c1cc2sccc2n1Cc1ccc(Cl)cc1,inactive
12,O=C(CSc1ccccc1)Nc1nnc(/C=C/c2ccccc2)s1,inactive
13,CCOC(=O)CCSCC(=O)Nc1nnc(C)s1,inactive
14,Cc1nc(CNS(=O)(=O)c2ccc3ccccc3c2)cs1,inactive
15,CCc1nccn1C(=O)c1cnn2c(C(F)F)cc(-c3ccc(C)cc3)nc12,inactive
16,Cc1c(N/N=C(\C#N)C(=O)c2ccccc2)c(=O)n(-c2ccccc2)n1C,inactive
17,COc1ccc2sc(NC(=O)c3ccco3)nc2c1,inactive
18,CCCc1ccc2oc(C(=O)NCc3nnc(C)o3)c(C)c2c1,inactive
19,O=C(N/N=C/c1cc(Br)c(O)c(Br)c1O)c1cccnc1,inactive
20,CCn1c(C(C)NC(=O)c2cccc(C)c2)nc2ccccc21 (stereo not drawn),inactive
21,COc1ccc(C(CCNCc2ccc(N(C)C)cc2)C(C)C)cc1 (stereo not drawn),inactive
